Mtb FBA inh: Mtb FBA enzyme inhibitors, primary screen, biochemical, fluorescence, strain H37Rv. 360,000 compounds, 2.3% hits. AID 588726, 2011. inhibition, % at 1 µM. purified M. tuberculosis FBA, fluorescence read-out; in the data active = inhibition above about 27%;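 also: 0% = vehicle and 100% = reference inhibitor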
Target sequence (P9WQA3 whole entry, looked up): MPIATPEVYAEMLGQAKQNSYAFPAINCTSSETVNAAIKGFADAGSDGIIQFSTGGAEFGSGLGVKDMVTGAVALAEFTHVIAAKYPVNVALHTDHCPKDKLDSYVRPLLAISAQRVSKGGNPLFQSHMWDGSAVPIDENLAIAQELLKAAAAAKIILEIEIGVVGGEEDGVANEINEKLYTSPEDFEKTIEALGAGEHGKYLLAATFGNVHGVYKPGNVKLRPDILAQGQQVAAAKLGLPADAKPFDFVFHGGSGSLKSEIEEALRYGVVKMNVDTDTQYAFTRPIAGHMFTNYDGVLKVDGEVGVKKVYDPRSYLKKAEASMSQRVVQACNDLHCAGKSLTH
BoNT A protease: BoNT/A light chain protease inhibitors, primary screen, biochemical, flow cytometry, MLPCN library | inhibition, % at 10 µM | multiplex microsphere protease substrate cleavage | 360,000 compounds, 0.17% hits; also: plate controls were buffer without enzyme for full effect and enzyme alone for no effect
GDH-TPI counter: GDH-TPI coupling enzyme inhibitors, primary screen, artefact control for M. tuberculosis FBA inhibitor project, biochemical, absorbance, full deck; GDH-TPI coupled enzyme counterscreen, NADH absorbance; inhibition, % at 4.8 µM; 360,000 compounds, 1.2% hits; AID 588335, 2011; in the data active = inhibition above about 30%;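 also: 0% = DMSO wells and 100% = wells lacking the enzyme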
Bead autofluor: compound fluorescence in toxin protease inhibitor counterscreen; compound autofluorescence counterscreen, microsphere flow cytometry; hits give high values; fluorescence intensity (no concentration beside the values); 360,000 compounds, 3.1% hits; AID 624483; in the data active = fluorescence intensity above about 16000; inconclusive = no clear call, values can overlap the other calls
Anthrax LF inh2: Bacillus anthracis LF protease inhibitors, primary screen, biochemical, multiplex microsphere, MLPCN library; Lethal factor (Bacillus anthracis), P15917; 360,000 compounds, 0.12% hits; inhibition, % at 10 µM; AID 588501, 2011; multiplex microsphere protease cleavage assay; also: plate controls were buffer without enzyme for full effect and enzyme alone for no effect
BoNT-F LC inh: BoNT/F light chain protease inhibitors, primary screen, biochemical, flow cytometry, MLPCN library | Botulinum neurotoxin type F light chain protease (Clostridium botulinum) | Multiplex microsphere protease cleavage assay | inhibition, % at 10 µM | 360,000 compounds, 0.22% hits | AID 588497, 2011; in the data active = inhibition above about 35%, passing the limit was not always enough; inconclusive = no clear call, values can overlap the other calls; also: plate controls were buffer without enzyme for full effect and enzyme alone for no effect
* hit, by the source's call. Shown are actives, neighbours in structure and some others; about 6.6% of the full set was active somewhere. Rule as the data show it, unless noted: active = inhibition above about 30%; inconclusive = no clear call, values can overlap the other calls; inactive = below that.

`O=P1(NC2CCCC2)OCC2(CO1)COP(=O)(NC1CCCC1)OC2` (stereo unspecified) gave Mtb FBA inh -2, BoNT A protease 0, GDH-TPI counter 8, Bead autofluor 3789, Anthrax LF inh2 0 and BoNT-F LC inh -6.
For C#CCn1c(=NC(=O)c2ccco2)sc2cccc(Cl)c21 the results were Mtb FBA inh 4, BoNT A protease 0, GDH-TPI counter 17, Bead autofluor 4606, Anthrax LF inh2 0 and BoNT-F LC inh 2.
For O=C(O)C=C1CCN(c2ncc(C(F)(F)F)cc2Cl)CC1 the results were Mtb FBA inh 0, BoNT A protease -1, GDH-TPI counter 12, Bead autofluor 6834, Anthrax LF inh2 -9 and BoNT-F LC inh 2.
CC(NS(=O)(=O)c1ccc(Br)cc1)C(=O)NCCc1ccccc1 (stereo unspecified) was read as Mtb FBA inh 0, BoNT A protease 1, GDH-TPI counter 8, Bead autofluor 7181, Anthrax LF inh2 -11 and BoNT-F LC inh 5.
`CSc1nc(N2CCOCC2)c2ccccc2n1` gave Mtb FBA inh 0, BoNT A protease -1, GDH-TPI counter 19, Bead autofluor 23367*, Anthrax LF inh2 0 and BoNT-F LC inh 0.
C[C@H]1C(c2ccc(F)cc2)=NN(c2ccccc2)[C@@H]1CO was read as Mtb FBA inh 23, BoNT A protease 0, GDH-TPI counter 13, Bead autofluor 3662, Anthrax LF inh2 1 and BoNT-F LC inh 1.
Screening CC(C)(C)NC(=O)C(c1ccccc1)N(C(=O)c1ccco1)C1CC1 (stereo unspecified) returned Mtb FBA inh -1, BoNT A protease inconclusive, GDH-TPI counter 12, Bead autofluor 21553*, Anthrax LF inh2 -5 and BoNT-F LC inh 2.
Screening CCCCC(=O)N(C)c1c(CC)nc2c(OCc3cccc(Cl)c3)cccn12 returned Mtb FBA inh -2, BoNT A protease -1, GDH-TPI counter 4, Bead autofluor 3965, Anthrax LF inh2 -5 and BoNT-F LC inh -3.
`Cn1c(=NC(=O)CCl)sc2ccccc21` gave Mtb FBA inh 2, BoNT A protease 0, GDH-TPI counter 9, Bead autofluor 10857, Anthrax LF inh2 -1 and BoNT-F LC inh 1.
`Cc1cc(NC(=O)CSCC(=O)N2CCN(c3cccc(C)c3C)CC2)no1` gave Mtb FBA inh 2, BoNT A protease 0, GDH-TPI counter 10, Bead autofluor 3230, Anthrax LF inh2 -6 and BoNT-F LC inh -6.
`COc1ccc(-n2c(CNc3ccc(C)cc3)nnc2SCC(=O)Nc2nc(-c3ccccc3)cs2)cc1` gave Mtb FBA inh 0, BoNT A protease inconclusive, GDH-TPI counter 8, Bead autofluor 24302*, Anthrax LF inh2 1 and BoNT-F LC inh -1.
`Cc1cccc(NC(=S)NC(=O)/C=C/c2ccco2)n1` gave Mtb FBA inh -2, BoNT A protease 0, GDH-TPI counter 33*, Bead autofluor 2545, Anthrax LF inh2 0 and BoNT-F LC inh -2.
Screening COC(=O)[C@@]1(Sc2ccc(C)cc2)CC(=O)N[C@@H]1c1ccc(Br)cc1 returned BoNT A protease 1, Bead autofluor 5666, Anthrax LF inh2 -6 and BoNT-F LC inh 4.
For COc1ccccc1Nc1nc(N)nc(CN2CCN(c3ccccc3)CC2)n1 the results were Mtb FBA inh 2, BoNT A protease 2, GDH-TPI counter -4, Bead autofluor 21394*, Anthrax LF inh2 0 and BoNT-F LC inh 1.
`CCOC(=O)c1c(C)[nH]c(C(=O)CN2C(=O)NC(C)(c3ccc4ccccc4c3)C2=O)c1C` (stereo unspecified) gave Mtb FBA inh -5, BoNT A protease -2, GDH-TPI counter 7, Bead autofluor 20042*, Anthrax LF inh2 -3 and BoNT-F LC inh -2.
For COc1ccc(Br)c(C=O)c1OS(=O)(=O)c1ccc(C)cc1 the results were Mtb FBA inh 0, BoNT A protease 0, GDH-TPI counter 15, Bead autofluor 3027, Anthrax LF inh2 -2 and BoNT-F LC inh 1.
